# Source: PubChem BioAssay (Tox21)
# Records with an inconclusive call do not appear. The source made the active and inactive calls. Calls follow the shape of the dose curve; as a rule, active = well fitted inhibition curve with a large enough effect in the repeat runs; inconclusive = weak or mixed curves; inactive = no such curve, though single readings can be large or run the other way.
# Biological target: Cytochrome P450 3A4 (Homo sapiens) (UniProt P08684)
# Test: Cytochrome P450 Family 3 Subfamily A Member 4 (CYP3A4) small molecule antagonists: luciferase reporter qHTS assay (AID 1671201); also: nearly all actives have a fitted effect of over 50% in size
# Details: P450-Glo CYP3A4 enzyme, luciferin luminescence, 1 h; series mostly up to 115 µM; activity change, negative = inhibition: at the top concentration
# Source text: National Center for Advancing Translational Sciences [NCATS]
# U.S. Environmental Protection Agency [EPA]
# National Institutes of Environmental Health Sciences [NIEHS]
# National Toxicology Program [NTP]
# U.S. Food and Drug Administration [FDA]
# Cytochrome P450 (CYP) enzymes are membrane-bound hemeproteins that play a key role in metabolism of drugs and xenobiotics. Evaluation of the effect of chemicals on CYP isozymes is useful to minimize the adverse drug reactions and toxicities in drug development process. Tox21 chemicals were tested for their effect on CYP enzyme activities by using P450-Glo (TM) screening systems (Promega Corporation, Madison, WI). These systems provide a luminescent method containing proluciferin substrates and are converted to luciferin products by CYP isozymes. The luciferin products formed are detected with a luciferin detection reagent, and the amount of light produced is proportional to CYP activity. P450-Glo (TM) CYP3A4 screening system (Catalog. No. V9910) was used to detect the compounds that interfere in CYP3A4 activity. The positive control compound used for CYP3A4 assay is ketoconazole (Sigma-Aldrich, St. Louis, MO).
# Tox21 Assay Protocol Summary:
# Two ul of enzyme-substrate mix was dispensed into medium binding white/solid 1536-well plates (Greiner Bio-One North America Inc., Monroe, NC) using a BioRaptr Flying Reagent Dispenser (FRD, Beckman Coulter, Brea, CA). Compounds dissolved in DMSO and positive control (ketoconazole) were transferred to the assay plates at 23 nl using a Pintool station (Wako, San Diego, CA). The assay plates were incubated at room temperature for 10 min. Then 2 ul of NADPH regeneration solution was added to each well of the assay plates using an FRD and incubated at room temperature for 1 h. The reaction was stopped by adding 4 ul of detection reagent using an FRD and after 20 min incubation at room temperature the luminescence signal was measured using a ViewLux plate reader (Perkin Elmer, Shelton, CT). Data were expressed as relative luminescence units.
# % is scaled to controls: 0 for no effect and ±100 for the full control effect; potency is read from the fitted curve at half-maximal effect.
# Sequence of Cytochrome P450 3A4 (Homo sapiens) (P08684 whole entry, looked up): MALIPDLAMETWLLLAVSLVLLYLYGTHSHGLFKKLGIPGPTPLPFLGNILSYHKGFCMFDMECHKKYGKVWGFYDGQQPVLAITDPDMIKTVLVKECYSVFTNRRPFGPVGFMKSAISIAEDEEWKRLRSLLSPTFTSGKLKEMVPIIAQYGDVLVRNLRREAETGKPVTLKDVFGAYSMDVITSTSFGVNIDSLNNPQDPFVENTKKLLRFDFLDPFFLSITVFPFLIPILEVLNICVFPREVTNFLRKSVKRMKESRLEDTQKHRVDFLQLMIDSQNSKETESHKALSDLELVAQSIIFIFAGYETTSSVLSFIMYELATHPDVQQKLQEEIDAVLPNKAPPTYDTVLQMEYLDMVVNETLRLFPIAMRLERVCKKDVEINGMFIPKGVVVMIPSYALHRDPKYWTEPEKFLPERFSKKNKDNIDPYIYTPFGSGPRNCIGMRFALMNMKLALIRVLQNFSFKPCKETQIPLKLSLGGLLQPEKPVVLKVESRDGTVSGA
Compound,"activity change, negative = inhibition",Potency
Nc1c(CC(=O)O)cccc1C(=O)c1ccc(Br)cc1,-7.07% [at 52.9 µM] (inactive),
CCN(CC)CCNc1ccc(CNC=O)c2sc3ccc(OC)cc3c(=O)c12,,20 µM (active)
CC/C=C\CCOC(=O)CC,0.733% (inactive),
CC(=O)[O][Al][O]C(C)=O,0.0685% (inactive),
c1cc(CCCc2ccncc2)ccn1,,1 µM (active)
O=C1C(O)=C(O)C(=O)C(O)=C1O,11% [at 52.9 µM] (inactive),
CC(C)(C)Cl,10.6% (inactive),
O=C(O)C1(C(=O)Nc2ccc(Cl)cc2Cl)CC1,44.2% (inactive),
CCCCCCCCCCCCCCCCOS(=O)(=O)O,5.04% [at 52.9 µM] (inactive),
Cc1cccc(C)c1NC(=O)CN(CC(=O)O)CC(=O)O,6.01% [at 52.9 µM] (inactive),
Brc1c2ccccc2cc2ccccc12,,18 µM (active)
CC(=O)OC[C@H]1O[C@@H](n2ncc(=O)[nH]c2=O)[C@H](OC(C)=O)[C@@H]1OC(C)=O,6.39% [at 52.9 µM] (inactive),
O=C(O)CC(=O)C(=O)O,7.3% (inactive),
CCCCC(CC)COC(=O)COc1ccc(Cl)cc1Cl (stereo not given),,32.2 µM (active)
O=C1c2ccccc2S(=O)(=O)N1CCCCN1CCN(c2ncccn2)CC1,30.6% [at 52.9 µM] (inactive),
C[N+]1(CC2COC(c3ccccc3)(C3CCCCC3)O2)CCCCC1 (stereo not given),,3.89 µM (active)
O=[N+]([O-])c1cccc(S(=O)(=O)O)c1,,36.1 µM (active)
CC(C)=CCC/C(C)=C/CC/C(C)=C/CO,,25.2 µM (active)
OCCNCc1ccccc1,-19% (inactive),
ClCCOCCOCCCl,13.3% (inactive),

Compound,"activity change, negative = inhibition",Potency
O=C1CCCCCCCCCCCC(=O)OCCO1,,35.6 µM (active)
CCCCCCCC#N,5.86% (inactive),
CCOC(=O)Cc1cccc2ccccc12,44.7% (inactive),
O=[N+]([O-])c1ccc(NCCO)c(OCCO)c1,-13.2% (inactive),
CC1(c2ccccc2)OC(C(=O)O)=CC1=O (stereo not given),1.73% [at 52.9 µM] (inactive),
O=C(O)c1ccccc1Cl,-0.0079% (inactive),
O=C(O)C1(C(=O)O)CCC1.[NH2-].[NH2-].[Pt+2],35.3% [at 52.9 µM] (inactive),
CCOc1ccc(O)cc1,0.686% (inactive),
N=c1ccn2c(n1)O[C@H]1[C@H](O)[C@@H](CO)O[C@H]12,3.3% (inactive),
CC(=O)c1cccc([N+](=O)[O-])c1,7.31% (inactive),
O=C(O)c1ccc(-n2nc(-c3ccccc3O)nc2-c2ccccc2O)cc1,0.361% [at 52.9 µM] (inactive),
CCCCCCCCO[C@@H]1O[C@H](CO)[C@@H](O)[C@H](O)[C@H]1O,-7.53% (inactive),
CCCCCCc1ccc(-c2ccc(C#N)cc2)cc1,3.49% (inactive),
Cc1[nH]c(C)c(Cl)c(=O)c1Cl,19.3% [at 23.6 µM] (inactive),
C[N+](C)(C)CCOC(=O)CCC(=O)OCC[N+](C)(C)C,8.62% [at 52.9 µM] (inactive),
O=C(O)CNCC(=O)O,0.283% [at 10.5 µM] (inactive),
CC1=CCCC(C)(C)C12CCC(C)O2 (stereo not given),,79.6 µM (active)
CN(C)CCN(Cc1ccsc1)c1ccccn1,6.82% [at 52.9 µM] (inactive),
CCOC(=O)C(=O)CCc1ccccc1,10.4% [at 52.9 µM] (inactive),
CCO[C@H](Cc1ccc(OCCc2ccc(OS(C)(=O)=O)cc2)cc1)C(=O)O,96.6% [at 52.9 µM] (inactive),
